Data reported in the supplement of paper PMC10849652.
About 8,800 targets were measured; listed, in parts, are those with a hit and a random draw of the rest. About 0.5% of all pairs of compound and target were hits.

Legend:
Assay in all cases: log2 fold change, soluble protein after heating vs DMSO (PISA); higher = thermal stabilisation; K562 lysate, 10 uM; active = over 0.2 and 3.5 SD of the protein, either way, in both replicates (recomputed)
vemurafenib = compound: CCCS(=O)(=O)Nc1ccc(F)c(C(=O)c2c[nH]c3ncc(-c4ccc(Cl)cc4)cc23)c1F [vemurafenib]
Method in brief: (§1)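 Pellets of K562 cells were dounce-homogenised in PBS pH 7.4 with 1 mM MgCl2, and the crude extract was held at 1 mg/mL protein for a 30 min treatment with 10 μM compound. Aliquots were heated for 3 min over 48°C-58°C and pooled before NP-40 was added to 0.5% at 4°C. The supernatant from 21,000xg for 90 min was quantified by TMTpro 16plex LC-MS/MS with channel sums equalised. Values are reported from duplicates as log-two fold change in thermal stability relative to solvent controls.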

barasertib = compound: CCN(CCCOc1ccc2c(Nc3cc(CC(=O)Nc4cccc(F)c4)[nH]n3)ncnc2c1)CCOP(=O)(O)O [barasertib]
Method in brief: as §1

[1] = compound: CC[C@@H]1C(=O)N(C)c2cnc(Nc3ccc(C(=O)NC4CCN(C)CC4)cc3OC)nc2N1C1CCCC1
Method in brief: as §1

[2] = compound: CCn1c(C(=O)N(C2CC2)C2CC2)cc2c3c(ncn3C)c(Nc3cc(C)n(C)n3)nc21
Method in brief: as §1

[3] = compound: CCn1cc(-c2ccnc3[nH]c(-c4cccc(CN(C)C)c4)cc23)c(-c2ccc(NC(=O)N(C)C)cc2)n1
Method in brief: as §1

[4] = compound: CN1CCC(CNc2ccc3ncc(-c4cccc(OC(F)(F)F)c4)n3n2)CC1
Method in brief: as §1

saracatinib = compound: CN1CCN(CCOc2cc(OC3CCOCC3)c3c(Nc4c(Cl)ccc5c4OCO5)ncnc3c2)CC1 [saracatinib]
Method in brief: as §1

sotrastaurin = compound: CN1CCN(c2nc(C3=C(c4c[nH]c5ccccc45)C(=O)NC3=O)c3ccccc3n2)CC1 [sotrastaurin]
Method in brief: as §1

alvocidib = compound: CN1CC[C@H](c2c(O)cc(O)c3c(=O)cc(-c4ccccc4Cl)oc23)[C@H](O)C1 [alvocidib]
Method in brief: as §1

Tubastatin A = compound: CN1CCc2c(c3ccccc3n2Cc2ccc(C(=O)NO)cc2)C1 [Tubastatin A]
Method in brief: as §1

[5] = compound: CNC(=O)C1=CC=CC=C1NC2=NC(=NC=C2Cl)NC3=C(C=C(C=C3)N4CCOCC4)OC
Method in brief: as §1

defactinib = compound: CNC(=O)c1ccc(Nc2ncc(C(F)(F)F)c(NCc3nccnc3N(C)S(C)(=O)=O)n2)cc1 [defactinib]
Method in brief: as §1

[6] = compound: CNc1nc(-c2ccc3c(N)n[nH]c3c2)cc(N2C[C@@H](C(=O)NC3CCCCC3)CC[C@H]2C)n1
Method in brief: as §1

encorafenib = compound: COC(=O)N[C@@H](C)CNc1nccc(-c2cn(C(C)C)nc2-c2cc(Cl)cc(NS(C)(=O)=O)c2F)n1 [encorafenib]
Method in brief: as §1

[7] = compound: COC(=O)[C@H](CCSC)NC(=O)C1=C(C=C(C=C1)NC[C@H](CS)N)C2=CC=CC=C2
Method in brief: as §1

alisertib = compound: COc1cc(Nc2ncc3c(n2)-c2ccc(Cl)cc2C(c2c(F)cccc2OC)=NC3)ccc1C(=O)O [alisertib]
Method in brief: as §1

gefitinib = compound: COc1cc2ncnc(Nc3ccc(F)c(Cl)c3)c2cc1OCCCN1CCOCC1 [gefitinib]
Method in brief: as §1

[8] = compound: CCCS(=O)(=O)Nc1ccc(F)c(C(=O)c2c[nH]c3ncc(Cl)cc23)c1F
Method in brief: as §1

volasertib = compound: CC[C@@H]1C(=O)N(C)c2cnc(Nc3ccc(C(=O)N[C@H]4CC[C@H](N5CCN(CC6CC6)CC5)CC4)cc3OC)nc2N1C(C)C [volasertib]
Method in brief: as §1

[9] = compound: COc1cc2nc(-c3cc(F)ccc3O)nc(N[C@@H]3CNC[C@H]3C(C)(C)O)c2cc1OC
Method in brief: as §1

Measured: log2 fold change

CDK5RAP1 (UniProt Q96SZ6)
inactive: vemurafenib -0.03 | barasertib 0.025 | [1] 0.059 | [2] 0.035 | [3] 0.023 | [4] 0.026 | saracatinib 0.026 | sotrastaurin -0.037 | alvocidib 0.019 | Tubastatin A -0.023 | [5] -0.06 | defactinib 0.018 | [6] -0.024 | encorafenib -0.057 | [7] 0.029 | alisertib -0.003 | gefitinib -0.007

ATPSCKMT (UniProt Q6P4H8)
inactive: barasertib -0.019 | [1] 0.171 | [2] 0.077 | saracatinib 0.053 | sotrastaurin -0.007 | [6] -0.027 | encorafenib -0.176 | [7] 0.17
active: Tubastatin A -0.368

CDC14A isoform 2 (UniProt Q9UNH5)
inactive: [8] -0.271 | volasertib 0.085 | [2] 0.101 | sotrastaurin 0.058 | Tubastatin A 0.272 | alisertib 0.075 | [9] 0.019 | gefitinib 0.078

CHD4, A0A2R8Y521
inactive: [8] -0.315 | [1] -0.053 | volasertib 0.103 | [2] -0.342 | saracatinib 0.149 | Tubastatin A -0.117 | [6] 0.155 | encorafenib 0.046 | [7] -0.086 | alisertib 0.133 | [9] -0.454 | gefitinib 0.167

BCORL1 isoform 3 (UniProt Q5H9F3)
inactive: vemurafenib 0.123 | [1] -0.033 | [2] -0.018 | [3] -0.546 | [4] 0.344 | saracatinib -0.082 | sotrastaurin -0.099 | alvocidib -0.328 | Tubastatin A -0.006 | [5] -0.064 | defactinib -0.213 | [6] 0.113 | encorafenib 0.022 | [7] 0.021

C6orf120 (UniProt Q7Z4R8)
inactive: [8] -0.127 | barasertib 0.096 | volasertib 0.051 | [3] -0.005 | [4] 0.049 | saracatinib 0.004 | alvocidib 0.096 | [5] 0.031 | [6] 0.066 | [9] -0.026

CENPV (UniProt Q7Z7K6)
Sequence of UniProt Q7Z7K6 (Q7Z7K6 whole entry, looked up): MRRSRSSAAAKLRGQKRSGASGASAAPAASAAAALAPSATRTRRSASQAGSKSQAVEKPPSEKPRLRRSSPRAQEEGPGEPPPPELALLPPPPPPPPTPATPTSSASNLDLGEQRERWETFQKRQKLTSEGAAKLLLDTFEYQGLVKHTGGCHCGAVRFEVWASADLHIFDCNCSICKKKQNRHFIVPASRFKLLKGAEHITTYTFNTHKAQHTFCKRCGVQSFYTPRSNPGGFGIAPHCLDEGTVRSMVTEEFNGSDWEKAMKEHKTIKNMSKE
inactive: vemurafenib -0.104 | barasertib 0 | [1] -0.033 | [2] 0.19 | [3] 0.264 | [4] -0.004 | sotrastaurin 0.007 | alvocidib -0.15 | Tubastatin A -0.458 | defactinib 0.117 | encorafenib 0.323 | [7] -0.045 | alisertib -0.205 | gefitinib 0.789

AVEN (UniProt Q9NQS1)
Sequence of UniProt Q9NQS1 (Q9NQS1 whole entry, looked up): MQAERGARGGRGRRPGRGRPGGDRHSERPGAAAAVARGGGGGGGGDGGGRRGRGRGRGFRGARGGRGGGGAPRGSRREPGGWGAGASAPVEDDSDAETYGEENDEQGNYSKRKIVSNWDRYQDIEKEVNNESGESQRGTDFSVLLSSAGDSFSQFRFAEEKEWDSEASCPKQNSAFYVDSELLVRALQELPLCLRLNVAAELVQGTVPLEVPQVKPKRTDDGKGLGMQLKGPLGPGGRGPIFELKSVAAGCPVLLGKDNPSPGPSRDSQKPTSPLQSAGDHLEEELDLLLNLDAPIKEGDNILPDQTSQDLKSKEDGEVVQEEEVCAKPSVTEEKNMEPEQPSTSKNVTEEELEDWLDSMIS
active: [3] -0.651
inactive: vemurafenib 0.177 | barasertib -0.091 | [1] 0.117 | [2] -0.025 | [4] 0.167 | saracatinib 0 | sotrastaurin -0.007 | alvocidib -0.047 | Tubastatin A -0.154 | [5] 0.049 | defactinib -0.097 | [6] 0.082 | encorafenib 0.017 | [7] 0.016 | alisertib 0.061 | gefitinib -0.09

B3GALT6 (UniProt Q96L58)
inactive: barasertib 0.002 | [2] 0.115 | saracatinib -0.172 | sotrastaurin 0.067 | Tubastatin A 0.051 | [5] -0.025 | [6] 0.059

C8orf88 (UniProt P0DMB2)
Sequence of UniProt P0DMB2 (P0DMB2 whole entry, looked up): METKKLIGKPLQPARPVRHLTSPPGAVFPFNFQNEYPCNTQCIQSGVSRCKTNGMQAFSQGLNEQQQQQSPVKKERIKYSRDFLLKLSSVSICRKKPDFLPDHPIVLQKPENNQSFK
inactive: barasertib -0.053 | [2] 0.027 | [3] 0.084 | [4] 0.011 | saracatinib 0.051 | sotrastaurin -0.015 | alvocidib 0.072 | Tubastatin A -0.064 | [5] 0.07 | [6] -0.015

CEP128 (UniProt Q6ZU80)
inactive: vemurafenib -0.025 | barasertib 0.124 | [1] -0.132 | [2] 0.375 | [4] 0.369 | saracatinib 0.07 | alvocidib -0.294 | Tubastatin A 0.565 | defactinib -0.052 | [6] -0.037 | encorafenib 0.064 | [7] 0.031
active: [3] -1.27

CCAR2 (UniProt G3V119)
inactive: [8] 0.087 | volasertib -0.074 | [9] -0.032

CEP57L1 (UniProt Q8IYX8)
inactive: barasertib -0.06 | [1] 0.227 | [2] 0.044 | [3] -0.028 | [4] -0.066 | saracatinib -0.065 | sotrastaurin -0.007 | alvocidib -0.024 | Tubastatin A -0.143 | [5] 0.141 | [6] -0.09 | encorafenib 0.118 | [7] -0.023 | alisertib -0.003 | gefitinib -0.038

BNIP3 (UniProt Q12983)
Sequence of UniProt Q12983 (Q12983 whole entry, looked up): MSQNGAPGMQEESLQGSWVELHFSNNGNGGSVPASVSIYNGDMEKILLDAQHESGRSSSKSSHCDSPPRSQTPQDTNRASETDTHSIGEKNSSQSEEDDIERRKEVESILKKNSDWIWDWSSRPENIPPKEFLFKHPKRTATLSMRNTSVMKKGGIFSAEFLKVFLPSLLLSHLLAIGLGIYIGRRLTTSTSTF
inactive: [8] 0.035 | barasertib -0.037 | [1] 0.069 | volasertib 0.116 | [2] -0.023 | [3] -0.307 | [4] 0.149 | saracatinib 0.118 | sotrastaurin 0.03 | alvocidib -0.065 | Tubastatin A -0.058 | [5] 0.076 | [6] 0.081 | encorafenib 0.015 | [7] 0.018 | alisertib -0.043 | [9] -0.128 | gefitinib 0.021

C15orf39 (UniProt Q6ZRI6)
Sequence of UniProt Q6ZRI6 (Q6ZRI6 whole entry, looked up): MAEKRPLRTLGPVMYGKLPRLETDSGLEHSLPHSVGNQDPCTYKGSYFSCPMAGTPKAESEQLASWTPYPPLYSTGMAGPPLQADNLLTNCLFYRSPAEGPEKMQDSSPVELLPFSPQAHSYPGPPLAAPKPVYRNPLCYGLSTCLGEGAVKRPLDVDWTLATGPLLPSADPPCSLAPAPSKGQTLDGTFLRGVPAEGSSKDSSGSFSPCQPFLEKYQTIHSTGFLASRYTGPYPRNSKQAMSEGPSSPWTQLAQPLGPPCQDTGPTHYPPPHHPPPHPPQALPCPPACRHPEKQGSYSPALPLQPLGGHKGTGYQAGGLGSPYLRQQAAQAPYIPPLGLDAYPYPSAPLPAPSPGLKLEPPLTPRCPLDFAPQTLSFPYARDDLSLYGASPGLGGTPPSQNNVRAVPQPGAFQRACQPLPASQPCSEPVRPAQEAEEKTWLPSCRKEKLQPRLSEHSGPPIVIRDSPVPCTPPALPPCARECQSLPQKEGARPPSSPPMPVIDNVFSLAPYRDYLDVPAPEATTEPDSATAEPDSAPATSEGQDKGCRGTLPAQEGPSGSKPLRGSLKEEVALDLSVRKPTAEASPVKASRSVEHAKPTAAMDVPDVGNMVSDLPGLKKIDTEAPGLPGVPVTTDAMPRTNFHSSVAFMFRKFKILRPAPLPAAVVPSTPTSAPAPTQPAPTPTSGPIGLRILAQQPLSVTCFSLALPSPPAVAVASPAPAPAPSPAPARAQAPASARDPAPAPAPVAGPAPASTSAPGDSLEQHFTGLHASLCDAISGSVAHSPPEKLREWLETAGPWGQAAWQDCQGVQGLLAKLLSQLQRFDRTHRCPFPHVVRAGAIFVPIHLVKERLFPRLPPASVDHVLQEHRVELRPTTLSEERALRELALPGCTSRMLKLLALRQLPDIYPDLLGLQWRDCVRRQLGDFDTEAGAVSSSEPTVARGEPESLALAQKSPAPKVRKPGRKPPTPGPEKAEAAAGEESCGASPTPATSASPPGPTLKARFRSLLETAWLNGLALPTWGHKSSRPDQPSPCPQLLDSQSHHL
inactive: barasertib -0.012 | [1] -0.047 | [2] -0.008 | [3] 0.08 | [4] 0.132 | saracatinib 0.025 | sotrastaurin 0.042 | alvocidib -0.04 | Tubastatin A -0.188 | [5] -0.031 | [6] 0.089 | encorafenib 0.047 | [7] 0.059 | alisertib 0.036 | gefitinib -0.067

ATG10 (UniProt Q9H0Y0)
inactive: vemurafenib 0.026 | barasertib 0.092 | [1] 0.016 | [2] 0.012 | [3] -0.021 | [4] 0.01 | saracatinib -0.021 | sotrastaurin 0.038 | alvocidib 0.106 | Tubastatin A -0.035 | [5] 0.01 | defactinib -0.037 | [6] -0.022 | encorafenib 0.024 | [7] 0.025 | alisertib 0.032 | gefitinib 0.04

BMT2 (UniProt Q1RMZ1)
inactive: [3] 0.004 | [4] 0.096 | alvocidib -0.004 | alisertib 0.025 | gefitinib -0.27

CASC1 (UniProt Q6TDU7)
inactive: barasertib 1.04 | [2] -0.217 | [3] 0.034 | [4] 0.006 | alvocidib -0.023 | Tubastatin A 0.317

CEP295 isoform 3 (UniProt Q9C0D2)
Sequence of UniProt Q9C0D2 (Q9C0D2 whole entry, looked up): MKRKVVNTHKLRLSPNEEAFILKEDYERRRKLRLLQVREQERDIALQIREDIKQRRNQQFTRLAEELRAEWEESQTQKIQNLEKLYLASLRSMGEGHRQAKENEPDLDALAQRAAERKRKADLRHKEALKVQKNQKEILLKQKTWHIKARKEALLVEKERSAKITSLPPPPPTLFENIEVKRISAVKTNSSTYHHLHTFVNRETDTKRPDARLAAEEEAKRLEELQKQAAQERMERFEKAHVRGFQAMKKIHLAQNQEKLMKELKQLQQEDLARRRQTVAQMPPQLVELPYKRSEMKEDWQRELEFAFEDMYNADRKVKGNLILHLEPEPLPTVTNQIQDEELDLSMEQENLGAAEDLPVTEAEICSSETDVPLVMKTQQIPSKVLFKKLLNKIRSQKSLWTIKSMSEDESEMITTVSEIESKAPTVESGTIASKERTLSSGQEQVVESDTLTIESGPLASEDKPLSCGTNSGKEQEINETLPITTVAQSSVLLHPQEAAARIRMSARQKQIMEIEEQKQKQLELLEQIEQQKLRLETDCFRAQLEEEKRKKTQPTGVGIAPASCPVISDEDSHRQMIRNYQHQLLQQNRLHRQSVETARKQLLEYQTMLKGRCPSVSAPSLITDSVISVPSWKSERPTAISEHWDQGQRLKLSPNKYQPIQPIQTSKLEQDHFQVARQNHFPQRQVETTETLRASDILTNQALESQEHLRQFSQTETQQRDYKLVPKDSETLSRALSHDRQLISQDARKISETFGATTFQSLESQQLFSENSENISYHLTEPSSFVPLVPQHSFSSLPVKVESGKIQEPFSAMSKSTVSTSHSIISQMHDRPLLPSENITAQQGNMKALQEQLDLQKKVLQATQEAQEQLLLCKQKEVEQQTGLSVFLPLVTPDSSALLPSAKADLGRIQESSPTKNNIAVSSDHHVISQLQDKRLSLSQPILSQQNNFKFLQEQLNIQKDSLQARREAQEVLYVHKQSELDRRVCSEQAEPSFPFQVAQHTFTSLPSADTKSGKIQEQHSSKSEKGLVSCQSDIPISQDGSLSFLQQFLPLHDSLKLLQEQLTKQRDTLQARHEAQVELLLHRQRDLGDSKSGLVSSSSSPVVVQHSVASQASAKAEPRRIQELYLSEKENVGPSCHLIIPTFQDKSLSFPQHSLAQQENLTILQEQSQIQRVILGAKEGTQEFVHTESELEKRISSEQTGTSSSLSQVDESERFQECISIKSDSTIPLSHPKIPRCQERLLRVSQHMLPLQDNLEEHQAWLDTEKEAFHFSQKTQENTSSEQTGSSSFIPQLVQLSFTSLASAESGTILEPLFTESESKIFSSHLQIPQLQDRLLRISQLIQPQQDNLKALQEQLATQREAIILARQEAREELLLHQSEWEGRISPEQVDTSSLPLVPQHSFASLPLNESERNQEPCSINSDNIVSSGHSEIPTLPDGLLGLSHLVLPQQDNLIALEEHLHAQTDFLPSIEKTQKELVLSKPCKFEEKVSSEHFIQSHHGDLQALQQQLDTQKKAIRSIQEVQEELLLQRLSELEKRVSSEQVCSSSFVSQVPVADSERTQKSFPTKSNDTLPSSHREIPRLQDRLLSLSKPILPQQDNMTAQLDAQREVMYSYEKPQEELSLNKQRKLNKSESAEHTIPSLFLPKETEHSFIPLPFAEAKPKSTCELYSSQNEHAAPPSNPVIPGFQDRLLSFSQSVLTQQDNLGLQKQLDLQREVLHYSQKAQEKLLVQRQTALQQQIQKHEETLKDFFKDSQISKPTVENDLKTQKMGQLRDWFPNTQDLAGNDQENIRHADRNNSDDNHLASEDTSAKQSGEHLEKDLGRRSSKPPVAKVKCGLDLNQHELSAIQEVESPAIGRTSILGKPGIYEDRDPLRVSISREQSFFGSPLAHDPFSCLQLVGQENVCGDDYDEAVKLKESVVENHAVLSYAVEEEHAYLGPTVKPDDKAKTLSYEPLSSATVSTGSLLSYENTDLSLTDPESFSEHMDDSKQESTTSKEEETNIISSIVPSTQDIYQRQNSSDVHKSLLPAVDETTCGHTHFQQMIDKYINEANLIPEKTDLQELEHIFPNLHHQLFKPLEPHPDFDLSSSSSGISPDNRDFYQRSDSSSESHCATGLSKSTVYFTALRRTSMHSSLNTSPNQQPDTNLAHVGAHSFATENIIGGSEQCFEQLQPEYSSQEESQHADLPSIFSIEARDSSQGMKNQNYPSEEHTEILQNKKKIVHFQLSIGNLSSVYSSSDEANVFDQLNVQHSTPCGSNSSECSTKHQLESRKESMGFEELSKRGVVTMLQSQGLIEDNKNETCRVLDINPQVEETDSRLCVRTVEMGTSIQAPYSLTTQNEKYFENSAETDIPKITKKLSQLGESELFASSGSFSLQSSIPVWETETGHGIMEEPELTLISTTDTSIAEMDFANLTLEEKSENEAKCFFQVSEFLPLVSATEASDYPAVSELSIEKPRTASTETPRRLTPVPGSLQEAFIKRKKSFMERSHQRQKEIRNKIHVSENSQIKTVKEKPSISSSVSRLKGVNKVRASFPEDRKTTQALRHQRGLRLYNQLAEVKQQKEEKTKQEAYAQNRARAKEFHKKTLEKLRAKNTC
inactive: [8] -0.058 | barasertib -0.039 | [1] 0.052 | volasertib 0.043 | [2] -0.028 | [3] -0.387 | [4] 0.001 | sotrastaurin 0.005 | alvocidib -0.039 | Tubastatin A -0.099 | [5] -0.029 | encorafenib -0.154 | [7] 0.149 | alisertib 0.018 | [9] -0.016 | gefitinib -0.041

CDCA8 (UniProt Q53HL2)
inactive: vemurafenib 0.025 | barasertib 0.106 | [1] 0.051 | [4] -0.034 | saracatinib 0.171 | alvocidib 0.091 | [5] 0.054 | defactinib 0.144 | [6] -0.061 | encorafenib 0.003 | [7] -0.044 | alisertib 0.034 | gefitinib 0.04
active: [3] 0.677

C3AR1 (UniProt Q16581)
Sequence of UniProt Q16581 (Q16581 whole entry, looked up): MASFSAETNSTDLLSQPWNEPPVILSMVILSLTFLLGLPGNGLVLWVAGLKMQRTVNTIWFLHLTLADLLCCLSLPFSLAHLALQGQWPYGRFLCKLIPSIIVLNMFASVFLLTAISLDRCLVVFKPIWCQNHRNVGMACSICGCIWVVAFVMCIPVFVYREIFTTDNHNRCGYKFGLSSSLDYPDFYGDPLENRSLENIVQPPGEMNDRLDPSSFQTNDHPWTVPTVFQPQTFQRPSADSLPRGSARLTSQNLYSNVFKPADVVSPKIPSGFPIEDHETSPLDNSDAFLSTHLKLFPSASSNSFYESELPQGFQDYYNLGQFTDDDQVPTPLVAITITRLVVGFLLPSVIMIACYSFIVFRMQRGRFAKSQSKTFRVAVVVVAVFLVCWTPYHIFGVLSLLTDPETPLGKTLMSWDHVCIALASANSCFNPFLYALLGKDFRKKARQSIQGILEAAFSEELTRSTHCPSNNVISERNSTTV
active: [3] -0.664
inactive: barasertib -0.172 | [4] -0.286 | sotrastaurin -0.004 | alvocidib 0.055 | alisertib 0.358 | gefitinib 0.053

ATG4D (UniProt Q86TL0)
inactive: barasertib -0.074 | [1] 0.055 | [2] 0.116 | saracatinib -0.188 | sotrastaurin 0.058 | Tubastatin A -0.09 | [6] -0.008 | encorafenib -0.031 | [7] -0.155

CHD9 (UniProt Q3L8U1)
active: [3] 1.88
inactive: vemurafenib -0.028 | [2] -0.139 | [4] -0.122 | saracatinib 0.114 | sotrastaurin 0.17 | alvocidib 0.027 | Tubastatin A 0.055 | [5] -0.064 | defactinib -0.147 | [6] -0.137 | alisertib -0.369 | gefitinib 0.111

CARHSP1 (UniProt H3BNU9)
inactive: [8] 0.032 | barasertib 0.246 | volasertib -0.161 | [3] 0.16 | [4] -0.522 | alvocidib -0.027 | alisertib -0.107 | [9] -0.003 | gefitinib -0.213
